Autofluor counter: flagged as autofluorescent in microsphere protease counterscreen | hit rate 3.1% among 360,000 | AID 624483 | compound autofluorescence counterscreen, microsphere flow cytometry; hits give high values | fluorescence intensity (no concentration beside the values); in the data active = fluorescence intensity above about 16000; inconclusive = no clear call, values can overlap the other calls
MazEF act: activators of E. coli MazEF toxin-antitoxin RNase; FAM/BHQ RNA-DNA oligo cleavage fluorescence, 5 h; activation, % at 20 µM; hit rate 0.32% among 350,000; AID 504720; in the data active = activation above about 50%
Target sequence (P0AE70 whole entry, looked up): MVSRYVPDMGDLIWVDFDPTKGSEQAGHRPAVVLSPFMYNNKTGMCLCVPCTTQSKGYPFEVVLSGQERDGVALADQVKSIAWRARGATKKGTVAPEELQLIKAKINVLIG
BoNT-F LC inh: blocks Botulinum neurotoxin F light chain protease. hit rate 0.22% among 360,000. inhibition, % at 10 µM. Multiplex microsphere protease cleavage assay, flow cytometry; in the data active = inhibition above about 35%, passing the limit was not always enough; inconclusive = no clear call, values can overlap the other calls; also: plate controls were buffer without enzyme for full effect and enzyme alone for no effect
Anthrax LF prot: blocks Bacillus anthracis lethal factor protease; inhibition, % at 10 µM; hit rate 0.12% among 360,000; P15917; multiplex microsphere protease cleavage assay, LF; also: plate controls were buffer without enzyme for full effect and enzyme alone for no effect
BoNT A protease: BoNT A light chain protease inhibition | multiplex microsphere protease substrate cleavage, flow cytometry | inhibition, % at 10 µM | hit rate 0.17% among 360,000 | AID 588499; also: plate controls were buffer without enzyme for full effect and enzyme alone for no effect
* hit, by the source's call; ? = inconclusive; . = no result given. The list is not random: actives were taken first. Their share in the collection is about 3.7%. Rule as the data show it, unless noted: active = inhibition above about 30%; inconclusive = no clear call, values can overlap the other calls; inactive = below that.

SMILES | Autofluor counter | MazEF act | BoNT-F LC inh | Anthrax LF prot | BoNT A protease
COC(=O)c1ccc(/C=N/Nc2nc(-c3ccc(C)cc3)cs2)cc1 | 2189 | 52.4* | 2.7 | 0.5 | 0.0
Cn1c(SCc2c(Cl)cccc2Cl)nnc1-c1cccs1 | 18672* | 0.1 | 5.1 | -2.3 | ?
Cc1ccc2c(c1)cc1c(=O)n(CC(=O)NCCN3CCCC3)nc(C)n12 | 5075 | 9.4 | -6.0 | 2.2 | -1.0
Fc1ccc(CSc2nncn2NCc2ccc3c(c2)OCO3)cc1 | 4906 | 14.1 | -22.7 | -1.0 | -1.9
Cc1nonc1OCC(C)(COc1nonc1C)NC(=O)c1ccccc1 | 21066* | -5.6 | 7.1 | 0.6 | 3.3
CCc1ccc(NC(=O)N2CCCCCC2)cc1 | ? | 0.9 | 0.5 | -4.3 | -1.8
CCc1nc(OCc2ccccc2)c2sc3nc4c(cc3c2n1)COC(C)(C)C4 | 21172* | 9.9 | 7.8 | -8.3 | ?
COc1ccccc1NC(=O)Cc1noc(CSc2nnc(N)s2)n1 | 2200 | 6.6 | 5.2 | -1.0 | 0.1
C=CCn1c(O)c(C(CC)=NCCc2ccccc2)c(=O)[nH]c1=O | 22909* | -3.5 | -1.7 | -0.4 | ?
COc1ccc(C(=O)NC(C(=O)NCC2(N3CCCCC3)CCCCC2)C(C)C)cc1 (centres undefined) | 3073 | 6.5 | -9.2 | 5.0 | 0.1
COc1ccc(C(C(=O)NC2CCCC2)N(C(=O)c2snc(-c3ccc(F)cc3)c2N)c2ccccc2)cc1 (centres undefined) | 20660* | -11.5 | 0.1 | -0.9 | -0.9
Cc1ccc(S(=O)(=O)NC(=O)c2cccn2C)cc1 | 16326* | -0.6 | -0.9 | -0.2 | 0.4
CCc1ccc(C(=O)OCC(=O)N(CCOC)c2c(N)n(Cc3ccccc3)c(=O)[nH]c2=O)cc1 | 5761 | 6.9 | 47.2* | 11.8 | 10.7
CCOC(=O)C1CCCN(C(=O)c2ccc(-c3ccccc3Cl)o2)C1 (centres undefined) | . | 0.7 | . | . | .
Cc1cc(/C=C(\C#N)C(=O)NCc2cccs2)c(C)[nH]1 | 4030 | 3.5 | -0.5 | 2.3 | -0.2
COc1ccc(CC(=O)N[C@@H]2c3ccccc3CC[C@H]2OCc2ccccc2)cc1 | 3920 | 1.1 | -2.9 | -4.0 | -0.3
O=C(Cc1ccccc1)Nc1c2c(nn1-c1cccc(Cl)c1)CS(=O)(=O)C2 | 20201* | -9.0 | 8.6 | 1.1 | 7.7
Nc1nonc1C(=O)OCC(=O)N1CCOCC1 | 20876* | 7.3 | -5.4 | -7.0 | ?
Cc1ccc(C)c(NC(=S)NNC(=O)c2csc(C(C)C)c2)c1 | 22879* | 2.3 | -2.6 | 0.8 | 0.9
Cc1ccc(S(=O)(=O)N2CCCCC2C(=O)NCc2ccco2)cc1 (centres undefined) | 4340 | -26.2 | -4.2 | -4.8 | 1.0
O=C(c1ccco1)N(Cc1ccc2c(c1)OCO2)Cc1cc2cc3c(cc2[nH]c1=O)OCO3 | 3345 | -1.9 | 1.5 | -10.4 | -1.1
COc1ccc(N(CC(=O)Nc2ccccc2C(=O)NCc2ccco2)S(C)(=O)=O)cc1 | 22786* | 1.9 | 0.9 | -2.5 | 0.5
O=C(c1ccccc1F)N1CCN(c2ccccc2)CC1 | 19300* | -8.5 | 1.1 | 3.0 | 1.7
C/C(CC(=O)Nc1cccc2c1CCCC2)=N\NC(=O)c1cccc2ccccc12 | 2538 | 7.6 | -4.8 | -0.7 | -0.1
Cc1ccc(OCC(O)Cn2c(=N)n(CCN3CCCCC3)c3ccccc32)cc1 (centres undefined) | 24505* | 6.5 | -6.0 | -4.1 | -0.7
SMILES | Autofluor counter | MazEF act | BoNT-F LC inh | Anthrax LF prot | BoNT A protease
O=C(NCCNC(=O)c1ccc(Br)o1)c1cccnc1 | 7260 | 0.9 | -10.6 | -2.7 | -3.5
CCN(CC)S(=O)(=O)c1cccc(-c2nnc(SCC(=O)NC3CCCCCC3)n2N)c1 | 22076* | -4.9 | 2.2 | -3.1 | 1.7
CCCCCOC(=O)C1C2C=CC3(CN(c4ccccc4C)C(=O)C13)O2 (centres undefined) | 21724* | -5.0 | 1.7 | 0.3 | 1.3
CCCc1cc(=O)n2[nH]c(C)cc2n1 | 24507* | 2.7 | -4.7 | 0.4 | -2.6
Cn1c(CCNC(=O)c2ccccc2)nc2cc(NC(=O)C3CCCCC3)ccc21 | 18656* | -2.8 | 1.9 | -0.7 | 2.6
O=C1Cc2cc(S(=O)(=O)NCc3ccc(F)cc3)ccc2N1 | 3711 | 19.7 | 0.0 | -6.1 | 0.2
O=C(Cc1ccccc1)Nc1cccc(N2CCCC2)c1 | 22002* | 0.4 | -25.0 | -8.2 | ?
